# This is part of a sample that, as a whole, favours compounds with a hit. Of some 79,000 tested, about 15% had one in any assay. Unmarked numbers belong to inactive results. The source made the active and inactive calls. Cut-off read from the data, not from the text of the source: active = growth inhibition above about 70%; inactive = the rest.
# What was measured:
# [1] = NCI Yeast Anticancer Drug Screen. Data for the rad50 strain (AID 155);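 note: 0% = growth of vehicle-only cultures of the same strain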; conditions: S. cerevisiae rad50 strain growth inhibition; at 50.0 µM; stronger effect = higher value
# Procedure, shortened: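 Inhibition values express reduced yeast growth in compound-treated cultures relative to vehicle-treated controls.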
# [2] = NCI Yeast Anticancer Drug Screen. Data for the mec2-1 strain (AID 157); conditions: S. cerevisiae mec2-1 strain, at 50.0 µM, stronger effect = higher value
# Procedure, shortened: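 Readout is yeast growth inhibition, normalised to vehicle-treated controls, in the mec2-1 strain exposed to compound.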
# [3] = NCI Yeast Anticancer Drug Screen. Data for the sgs1 mgt1 strain (AID 161);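 note: 0% = growth of cultures given vehicle only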; conditions: S. cerevisiae sgs1 mgt1 strain, at 50.0 µM, stronger effect = higher value
# Procedure, shortened: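 Compounds are added to genetically altered yeast, and growth is compared with cultures given vehicle alone to give percent inhibition.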
# [4] = NCI Yeast Anticancer Drug Screen. Data for the cln2 rad14 strain (AID 165);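 note: 0% = growth equal to vehicle treated cultures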; conditions: S. cerevisiae cln2 rad14 strain, at 50.0 µM, stronger effect = higher value
# Procedure, shortened: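 Relative to vehicle controls, growth inhibition of compound-treated cln2 rad14 yeast was recorded.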
# [5] = NCI Yeast Anticancer Drug Screen. Data for the bub3 strain (AID 167); conditions: S. cerevisiae bub3 mutant strain, at 50.0 µM, stronger effect = higher value
# Procedure, shortened: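 Steps: expose the mutant yeast strain to compound; grow alongside vehicle-treated cultures; measure growth; express inhibition against the vehicle cultures.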
# [6] = NCI Yeast Anticancer Drug Screen. Data for the mlh1 rad18 strain (AID 175); conditions: S. cerevisiae mlh1 rad18 strain growth inhibition; at 50.0 µM; stronger effect = higher value
# Procedure, shortened: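 Test agents were incubated with a yeast strain of defined genotype (DNA damage repair defect). Inhibition of growth was derived by comparison with vehicle-exposed cultures.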
SMILES,growth inhibition [1] [%],growth inhibition [2],growth inhibition [3],growth inhibition [4] [%],growth inhibition [5],growth inhibition [6]
CCCCN(CCCC)CCCO,-14.4,-24.5%,-11.3%,-27.7,-2.7%,-21.1%
Cc1cc(C)cc(NCCC#N)c1,15.5,-32.5%,18.4%,-1.75,11.8%,-17.4%
CC(=O)N(C)c1ccc([N+](=O)[O-])cc1,21.8,-5.6%,21.2%,26.2,24.4%,1.3%
COC(=O)Nc1nc2ccc(C(=O)c3ccc(F)cc3)cc2[nH]1,-9,-6.35%,-30.2%,-26.4,-17.5%,-43.9%
O=c1[nH]nc(SC2CCCCC2)c(=O)[nH]1,-12.1,-3.1%,-11.9%,-5.4,4.85%,-11.1%
N=c1c(C(=O)OCc2ccccc2)ncc(CCl)n1O,37.3,80.5% (active),72.2% (active),22.9,73.2% (active),77.8% (active)
COC(=O)c1cccnc1,6.65,-3.85%,-0.35%,7.2,-23.8%,-1.2%
OCc1cccc2ccccc12,27.6,25.9%,13.9%,-27.4,3.6%,24.5%
CCCCOC(=O)c1ccc(C(C)C)cc1,8.85,6.85%,8.65%,-19.4,7.55%,4.35%
Cc1ccc(Cl)cc1N1C(=O)CC(Sc2ccccc2N)C1=O (stereo not drawn),21.9,-2.8%,28.4%,8.65,30.8%,20.2%
COc1cc(-c2ccc(NC(=O)NC3CC3)c(OC)c2)ccc1NC(=O)NC1CC1,-26.9,-23.2%,-24.1%,3.15,-25.2%,-25.8%
O=[N+]([O-])c1ccc(O)c(S(=O)(=O)O)c1,8.55,-20.6%,7.65%,15.7,-0.45%,4.1%
CC1(C)N=C(N)N=C(N)N1c1ccc(Cl)cc1,19.7,3.35%,0.4%,-20.2,3.85%,35.7%
C=CCOC(=O)C(=O)OCC=C,18.8,30.6%,-25.9%,1.95,5.35%,14.8%
NCCC(=O)c1ccc(Cl)cc1,45.4,-10.4%,6.8%,4.45,-9.6%,19.8%
COc1cc2nn(-c3ccccc3N)nc2cc1OC,19.4,36.6%,48.2%,14.7,52.2%,29.9%
CN(C)c1ccc(CNC(C(=O)c2ccccc2)c2ccccc2)cc1 (stereo not drawn),-31,-5.35%,-15.6%,-17.4,8.3%,-20.9%
OCc1ccc(-c2ccc(-c3ccc(CO)s3)o2)s1,31.1,3.55%,39.9%,31.9,25.3%,90.7% (active)
CCOC(=O)CCCS(C)(=O)=O,-26.5,-19.6%,-32%,-17.9,-1.95%,7.3%
CC(=O)/C(Cc1ccccc1)=N/O,10.7,4.55%,15.8%,-4,-2.1%,2.15%
CC(CN1CCCCC1)NC(=O)c1scnc1-c1ccccc1 (stereo not drawn),-5.45,-10%,-9.15%,-2.5,-1.55%,-4.55%
CN(C)c1ccc2nc3ccc(=N)cc-3sc2c1,4.55,-19.1%,18.6%,7.45,-15.2%,22.4%

SMILES,growth inhibition [1] [%],growth inhibition [2],growth inhibition [3],growth inhibition [4] [%],growth inhibition [5],growth inhibition [6]
CN(C)c1ccc(S(=O)(=O)O)cc1,1.3,-3.65%,6.65%,10,2.55%,21.9%
O=[N+]([O-])c1ccc(/C=C/C=C/c2ccccc2)c(Cl)c1,-8.75,-18.3%,-3.4%,-45.1,-4.85%,-11.4%
COc1cc2nc3cc([N+](=O)[O-])ccc3c(Cl)c2cc1OC,-14.8,-20.9%,-19.7%,4.3,-14.2%,7.6%
CN1C(=O)CN2CCc3ccccc3C2c2cc(Cl)ccc21 (stereo not drawn),33.3,26.4%,47.6%,22.1,48%,42.1%
COc1ccccc1N=Nc1c(O)ccc2cc(S(=O)(=O)O)ccc12,-14.7,6.9%,6.75%,9.95,-2.75%,-13.2%
Cc1c(O)cccc1O,-5.55,-17.4%,7.8%,7.1,-8.2%,-8.3%
CCCC(C)OCC(=O)O (stereo not drawn),31.6,-3.4%,1.55%,4.35,-1.25%,-7.1%
O=C(Cc1nc2ccc([N+](=O)[O-])cc2nc1CC(=O)c1cccnc1)c1cccnc1,14.3,10.5%,-1.35%,15.2,-3.85%,9.6%
C=CCNc1ccccc1,31.2,4.35%,7.55%,-36.6,17.6%,13.7%
COC(=O)c1[nH]c(=O)c(C#N)c(C(=O)OC)c1C(=O)c1ccccc1,5,-6.4%,10.5%,19.2,-25.1%,12%
CCOC(=O)c1ccc(NC(=S)P(=O)(c2ccccc2)c2ccccc2)cc1,41.5,10.2%,42.8%,30.7,14.9%,39.8%
Cc1ccc(O)c(C(=O)c2ccccc2)c1,4.3,-16.7%,12.5%,-8.8,-3.65%,14.7%
CCOC(=O)c1coc(C(=O)OCC)c1C(=O)OCC,-4.95,-18.1%,5.25%,-3.05,4.6%,5.3%
CCCCNC(=O)C(=O)NCCCC,10.8,7.2%,4.6%,28.6,7%,1.75%
CC1=CC(C)(C)NC(=S)N1c1ccc(S(=O)(=O)O)c2cccc(S(=O)(=O)O)c12,-4.8,-5.25%,-13.1%,-30.9,4.3%,-33.1%
COc1cc(CN)ccc1O,1.65,-6.25%,-8.75%,10.7,11.8%,12.2%
O=[N+]([O-])c1ccc(Sc2ccncn2)c([N+](=O)[O-])c1,24.7,16.6%,8.9%,-5.55,-12.3%,30.8%
CN(C)c1nc2c([nH]1)c(=O)n(C)c(=O)n2C,22.4,-15.2%,2.2%,5.2,-10.1%,5.45%
O=c1[nH]n(-c2ccccc2)c(=O)cc1Cl,-0.9,2.25%,-4%,-0.3,3.55%,2%
CCOC(=O)c1ccc(Nc2sc(C(=O)c3cccc([N+](=O)[O-])c3)c(N)c2C#N)cc1,-9.95,-9.95%,-0.95%,5.75,2.8%,0.55%
c1cc2cccc3c4cccc5cccc(c(c1)c23)c54,-18.9,-22.6%,-17.9%,10.8,-4.15%,-15.4%

# Source: PubChem BioAssay (NCI)
